# Test results as given in PubChem BioAssay AID463198 (Broad Institute, 2010).
# Some of the results follow. Calls of active or inactive are those of the source.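 Rule for the calls: active = fitted AC50 no greater than ten times the top concentration tested (cut at about 17 µM in these data); inconclusive = flat fit with 30 to 70% signal change, or an unreliable fit; inactive = AC50 beyond ten times the top concentration tested.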
# Assay: DNA intercalators displacing acridine orange, dose response, counter-screen for LANA–histone interaction inhibitor project, biochemical, fluorescence polarization, cell-free (AID 463198)
# Details: acridine orange-DNA binding
row,SMILES,AC50
1,Cc1nn(C)cc1N1C(=O)c2cccc3c(N)ccc(c23)C1=O,4.91 µM (active)
2,O=S(=O)(Nc1cc(Cl)ccc1N1CCOCC1)c1ccccc1Cl,> 35 µM (inactive)
3,CN1C(=O)c2cccc3c(N)ccc(c23)C1=O,7.65 µM (active)
4,COc1ccc(C2C=C(c3ccc(Br)cc3)Nc3nc(NS(C)(=O)=O)nn32)cc1 (centres undefined),> 35 µM (inactive)
